Screening results as filed in PubChem.
HT1080 IDH1KD tx: qHTS for induction of synthetic lethality in tumor cells producing 2HG: qHTS for the HT-1080-IDH1KD cell line; Potency, µM (highest dose often 46.1 µM), for the others: at the highest dose activity, negative = toxicity, hits mostly cytotoxic; AID 686971, 2013; HT-1080 IDH1 knockdown viability, ATP luminescence, 48 h; 2% of 360,000 active;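 note: potency is the fitted concentration of half-maximal effect; 0% = DMSO wells and -100% = cell-free medium wells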
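Using the IDH1-knockdown HT-1080 line run in the same batch and compound series as the NT line, viability after 48 h at 37 °C was determined by CellTiter-Glo luminescence and expressed as % activity.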
IL1B secr inh: qHTS for Inhibitors of Inflammasome Signaling: IL-1-beta AlphaLISA Primary Screen. THP-1 LPS/ATP IL-1B secretion, AlphaLISA, 16 h; stronger effect = lower value. activity change, % at 57.5 µM. 4.7% of 360,000 active. AID 743279, 2014; in the data active = activity change below about -50%; inconclusive = mostly about -30% to -49%
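THP-1 cells pretreated 1 hr with compounds (up to 57.5 uM final), then stimulated with LPS (250 ng/mL final) plus ATP (1.25 mM final); secreted IL-1B measured by AlphaLISA after 16 hr, decreased signal indicating inhibition.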
HT1080NT lethal: qHTS for induction of synthetic lethality in tumor cells producing 2HG: qHTS for the HT-1080-NT fibrosarcoma cell line. HT-1080-NT fibrosarcoma viability, CellTiter-Glo ATP luminescence, 48 h. Potency, µM (doses to about 46.1 µM), inactives show at the top dose activity, negative = less viability, most hits filed as cytotoxic. 1.6% of 360,000 active. AID 686970, 2013;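 note: NT is the 2HG producing partner of a matched IDH1 knockdown line; potency is the fitted concentration of half-maximal effect; 0% = DMSO-treated cells and -100% = media-only wells without cells; nearly all actives have a fitted effect of over 55% in size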
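A 48-hour cytotoxicity screen used HT-1080-NT cells plated 2 hours before compound delivery. ATP-based CellTiter-Glo luminescence measured viability, normalized to DMSO and no-cell controls.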
TDP1 cell CPT: qHTS for Inhibitors of human tyrosyl-DNA phosphodiesterase 1 (TDP1): qHTS in cells in presence of CPT; Potency, µM (highest dose often 46.2 µM), for the others: at the highest dose activity change, negative = growth inhibition, actives largely listed as inhibitors; 12% of 420,000 active; chicken DT40 Tdp1-/-;hTDP1 cells + 20 nM CPT, ATP luminescence, 48 h; note: potency is the fitted concentration of half-maximal effect; nearly all actives have a fitted effect of over 55% in size
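Chicken DT40 Tdp1-/- cells complemented with human TDP1, 400 cells/well, exposed to compounds plus 20 nM camptothecin for at least 48 h at 37 C; viability read as ATP content by CellTiter-Glo luminescence.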
DT40 TDP1 no CPT: qHTS for Inhibitors of human tyrosyl-DNA phosphodiesterase 1 (TDP1): qHTS in cells in absence of CPT. DT40 Tdp1-/- hTDP1 cells, no CPT, ATP luminescence, 48 h. 15% of 420,000 active. AID 686978, 2013. Potency, µM (top dose mostly 46.2 µM), without a hit: at the highest dose activity change, negative = growth inhibition, actives largely listed as inhibitors; note: potency is the fitted concentration of half-maximal effect; nearly all actives have a fitted effect of over 55% in size
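No-CPT arm: Tdp1-/-;hTDP1 DT40 cells (400/well) plus compounds, incubated ≥48 hr at 37 °C. Readout CellTiter-Glo luminescence.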
* = called active by the depositor; ? = inconclusive; . = not tested or not shown; [ ] = dose if it differs, or a comment. Compounds with a hit are over-represented: about 19% of the library has one in this group of screens. Unless noted, calls come from the whole dose curve; as a rule, active = well fitted curve in the direction sought with a large enough effect; inconclusive = small, poorly fitted or top-dose-only effect, or another doubt; inactive = no such curve, though single readings can be large; an effect the other way counts as inactive or inconclusive. Unless noted, % is set by controls: 0 for no effect and ±100 for the full control effect.

SMILES | HT1080 IDH1KD tx | IL1B secr inh | HT1080NT lethal | TDP1 cell CPT | DT40 TDP1 no CPT
CC(C)(C)OC(=O)N1CCC(c2c(C(=O)NCc3ccccc3)cnn2-c2ccc(F)cc2)CC1 | . | . | . | 23µM* | 18µM*
CN(C)CCNC(=O)c1ccccc1 | 1% | 15 | 0% | -13% | -10%
Cc1c(Cl)cccc1NC(=O)CSc1nc(=O)n(CCCN2CCOCC2)c2c1CCC2 | 4% | ? | -1% | 8% | 0%
CC1=NN(C(=O)c2cccnc2)C(O)(C(F)(F)F)C1 (stereo unspecified) | ? | 11 | ? | -12% | -12%
CC(=O)Nc1cccc(OCCCOc2cccc([N+](=O)[O-])c2)c1 | 15% | -5 | 3% | ? | ?
Cc1cc(C)n(-c2nc(Nc3ccccc3C(F)(F)F)nc(-n3nc(C)cc3C)n2)n1 | ? | -54* | 9.2µM* | 16µM* | 15µM*
CC(C)S(=O)(=O)c1csc(NC(=O)Nc2cc(Cl)ccc2Cl)c1Cl | 0% | -101* | 2% | 16µM* | ?
CCN1C(=O)[C@@H]2[C@@H](c3ccc(-c4ccc(Cl)c(Cl)c4)c(OC)c3)N3CCC[C@@]3(C(=O)OC)[C@@H]2C1=O | -25% | -18 | -29% | 8.2µM* | 9.2µM*
COC(=O)c1sccc1S(=O)(=O)Nc1ccc(Cl)cc1 | -1% | -1 | -1% | -28% | ?
Cc1cc(N2CCCCC2)n2ncc(-c3ccccc3)c2n1 | -22% | 15 | -25% | ? | 29µM*
CCOc1ccccc1CN(CCc1ccc2c(c1)OCO2)Cc1cc(OC)c(OC)cc1OC | . | . | . | 6.5µM* | 4.1µM*
COc1c(Cl)cc(C(=O)Nc2ccccc2-c2ccccc2)cc1Cl | 8% | ? | 0% | ? | 29µM*
Cc1ccc(O)c(C(CC(=O)NC(C)C)c2ccccc2)c1 (stereo unspecified) | -1% | 0 | -1% | -2% | -3%
CC1=NN(C(N)=S)C(=O)C1N=Nc1cccc(C)c1 (stereo unspecified) | 7% | 5 | 7% | 3.3µM* | 5.8µM*
O=C(c1ccc(S(=O)(=O)N2CCCCCC2)cc1)N1CCN(c2ccccc2F)CC1 | -7% | -12 | -1% | ? | ?
C[C@H]1CN=C(N(C)C)N1CCC1CCCC1 | -8% | -12 | 1% | ? | ?
CCOC(=O)c1c(C)[nH]c(C)c1C(=O)COC(=O)C1CCCN1S(=O)(=O)c1ccccc1F (stereo unspecified) | 0% | 27 | 1% | 12µM* | 15µM*
CCC(CCC(C)C1CCC2C3CCC4CC(O)CC[C@@]4(C)C3CC[C@@]12C)C(C)C (stereo partly specified) | . | . | . | -3% | -5%
Cc1ccc(C(=O)NC(C)C2CC3CCC2C3)cc1 (stereo unspecified) | 4% | 11 | 3% | -1% | -9%
CCCOc1cc(C)c(S(=O)(=O)NCCOC)cc1C | -2% | 8 | -23% | 26µM* | ?
CC(=O)c1ccc(NC(=O)CC2Sc3ccccc3NC2=O)cc1 (stereo unspecified) | . | . | . | 12µM* | 13µM*
O=C1/C(=C/c2ccccc2)CCCc2ccccc21 | 9% | -19 | 16% | -16% | ?
Clc1ccccc1N=C1NN=C(c2cccs2)CS1 | ? | -77* | ? | -4% | -2%
Cc1cnc(NC(=O)CCCc2nc3ccccc3s2)s1 | ? | 10 | ? | 15µM* | 23µM*
Cn1c2c(c(=O)n(C)c1=O)C(C(F)(F)F)(C(F)(F)F)N=C(C1CCCCC1)N2 | -20% | -11 | -27% | 18µM* | 26µM*
SMILES | HT1080 IDH1KD tx | IL1B secr inh | HT1080NT lethal | TDP1 cell CPT | DT40 TDP1 no CPT
O=C(Nc1cccc(F)c1)N1CCN(C/C=C/c2ccccc2)CC1 | -5% | -4 | -11% | -7% | -14%
COc1cc(NS(=O)(=O)c2ccc(C)cc2)c2ncccc2c1 | ? | 54 | -30% | 0.82µM* | 1.2µM*
CNc1c([N+](=O)[O-])ncn1C | 18% | 8 | 17% | 11% | -2%
CC1=CC2=NC(=O)/C(=C/c3cccn3Cc3ccccc3)C(=N)N2O1 | ? | 26 | ? | 19% | ?
CCCNC(=O)C1(C)CCN(Cc2ccc(OCc3ccccc3)cc2)C1 (stereo unspecified) | -6% | -21 | -28% | 23µM* | 18µM*
CCCn1c2ccccc2c2cnn(CC(=O)NCCN(CC)CC)c(=O)c21 | ? | -91* | ? | -20% | ?
CCCCNC(=O)CCn1nc(-c2ccc(C)cc2)c2ccccc2c1=O | 3% | -9 | 0% | ? | -11%
CSc1ccc(CNc2ncc(-c3ccccc3)n2C)cc1 | . | . | . | ? | 18µM*
O=C(CCC1CCCCC1)Nc1ccccc1C(=O)N1CCOCC1 | 24% | 7 | 6% | 5% | -20%
CCCCn1c(N)c(N(C(=O)CSc2nnnn2-c2ccc(C)cc2)C2CCCC2)c(=O)[nH]c1=O | 1% | -26 | 1% | 4% | 1%
CCCOc1ccc(C(C)=O)cc1CSc1nc(O)cc(=O)[nH]1 | 4% | 17 | -2% | 21µM* | 9.2µM*
CCOC(=O)c1c(C)oc2nc(C)nc(NCCCN3CCN(c4ccccc4OC)CC3)c12 | . | . | . | ? | 23µM*
Cc1ccc(-c2nn3c(C)nnc3s2)cc1NC(=O)c1ccc(-c2ccc(Cl)cc2Cl)o1 | ? | 21 | ? | 7.3µM* | 6.5µM*
COc1ccc(C2Oc3ccccc3C3=C2C(c2cccs2)n2ncnc2N3)cc1 (stereo unspecified) | 8.2µM* | -15 | ? | 21µM* | 23µM*
Cc1ccc(C)c(NC(=O)C2CCN(c3ncnc4c3nc3n4CCCCC3)CC2)c1 | . | . | . | -11% | 2%
CCN1CCN(CCOc2ccc(Cl)cc2)CC1 | -2% | 12 | 0% | -4% | -11%
Cc1cc(C)n(CC(C)NCc2cn[nH]c2-c2ccc(C)c(C)c2)n1 (stereo unspecified) | -4% | 7 | -10% | -23% | -29%
O=C(Cc1cccc(NC(=O)C2CCN(C(=O)C3CC3)CC2)c1)Nc1cccc(C(=O)N2CCCC2)c1 | 0% | 2 | 0% | 11% | 0%
C[C@H](NC(=O)c1ccc(Cl)cc1)C(=O)OCn1nnc2ccccc2c1=O | -4% | 3 | -3% | ? | -24%
